Measurements reported in ChEMBL document CHEMBL3988442, “University of Dundee, Small-Polar-MMV Screening Library” (2021).
Out of some 38,000 compounds screened, about 1,200 (3.2%) showed an effect of 50% or more. The median lay at about -58%. The full list was thinned out, with strong results kept by preference.

Each compound was assayed on Plasmodium falciparum (assay: Calibr Malaria Delayed Death Assay SOP). Details: concentration 4.99e-06 (unit not given; other assays of the set use mol/L).
Assay type: functional, organism-based
Design: scale not given: in the data most compounds retested in dose-response had high values

| SMILES | Percent Effect [%] |
| --- | --- |
| CC(NCC(=O)Nc1ccc(N2CCCCCC2)cc1)c1cccs1 (stereo not given) | 21.94 |
| CCC(CO)N(C/C(C)=C/c1ccco1)Cc1ccco1 (stereo not given) | -44.13 |
| COc1c(CNC2CCc3cc(Cl)ccc32)c(C)nn1C (stereo not given) | 17.62 |
| COc1ccc(CN(C)CC(=O)c2ccc3[nH]c(=O)[nH]c3c2)cc1F | -24.42 |
| CCCS(=O)(=O)N1CCN(C(C)(C)CO)CC1 | -101.2 |
| CCn1cnc2c(cnn2-c2cccc(C)c2C)c1=O | -109.7 |
| Cc1occc1-c1nnc2n1NC(N)=C(C#N)S2 | -74.61 |
| CCN1CCC(CNS(=O)(=O)N2CCc3ccccc3C2)C1 (stereo not given) | 54.33 |
| COc1ccccc1CC(C)N(C)CCS(C)(=O)=O (stereo not given) | -4.563 |
| O=C(Cn1ccc2cc(Br)ccc21)NC[C@@H]1CCCN2CCCC[C@H]12 | -18.45 |
| COCCN(Cc1sccc1C)C(=O)C1CCCN(C(N)=O)C1 (stereo not given) | -77.34 |
| CN1C(=O)C2(CCCN(C(=O)c3ccc(=O)n(C)n3)C2)c2ccccc21 (stereo not given) | -36.85 |
| Cc1noc(C)c1CN1CCc2ncnc(-c3cnn(C)c3)c2CC1.O=C(O)C(F)(F)F | -17.12 |
| CC(=O)NCc1ccc(C(=O)N2CCCC(n3cncn3)C2)o1 (stereo not given) | -131.6 |
| Fc1cccc(N2CCCC3(CN(Cc4ccco4)CCO3)C2)c1.O=C(O)C(F)(F)F.O=C(O)C(F)(F)F (stereo not given) | 40.81 |
| O=C(Nc1cc(C(F)(F)F)c[nH]c1=O)C1CCCO1 (stereo not given) | -102.8 |
| Cc1cc2cccc(NC(=O)N3CCC(N(C)C)C3)c2o1 (stereo not given) | -83.5 |
| CC(C#N)CN(C)C(=O)CCNC(=O)OCC(F)(F)F (stereo not given) | -88.17 |
| CC(NC(=O)CSCC(N)=O)c1ccc(Oc2ccccc2)cc1 (stereo not given) | -26.87 |
| CC(C)Nc1ncnc2c1CCN(C(=O)c1ccccc1F)CC2.O=C(O)C(F)(F)F | -96.03 |
| CC(C)Nc1ccnc(N2Cc3cnc(C(C)(C)C)nc3C2)n1 | 49.86 |
| CCN1Cc2ccccc2CC2(CCN(CC(=O)O)CC2)C1=O.O=C(O)C(F)(F)F | -102.3 |

| SMILES | Percent Effect [%] |
| --- | --- |
| CN(CCCO)C(=O)c1cc(COc2ccc3c(c2)CCCC3)on1 | -142.4 |
| FC(F)(F)c1ccc(-c2cc(NC3CCNCC3)nc3[nH]ccc23)nc1 | -115.3 |
| OC1(CN2CCCC2)CCCN(Cc2cnc(-c3ccco3)nc2)C1 (stereo not given) | -86.93 |
| Cc1nnc(C(C)NCC2(c3ccc(Cl)cc3)CCCC2)o1 (stereo not given) | -5.972 |
| Cn1cccc1C(O)CNC(=O)COc1ccc(Cl)cc1Cl (stereo not given) | -33.74 |
| CCC(=O)NC(c1cccnc1)c1cc(C)ccc1C (stereo not given) | -105.8 |
| CCn1cc(NC(=O)C2CCN(Cc3ccccc3)CC2)cn1 | -64.73 |
| Cc1cc(F)c(S(=O)(=O)NCCCN2CCC(O)CC2)cc1F | -91.17 |
| Cc1ccc(-c2cc(C(=O)NCCCc3csc(N)n3)[nH]n2)s1 | 65.08 |
| CO[C@H]1CCN(c2ncc(F)cn2)[C@@H]2CN(Cc3ccco3)C[C@H]12.O=C(O)C(F)(F)F.O=C(O)C(F)(F)F | 62.54 |
| Cc1cc2n(n1)CC(CNC1CCN(Cc3ccccc3C)CC1)CN2 (stereo not given) | 70.36 |
| CCn1nc(C)c2nc(C)nc(NCCc3ccccc3)c21 | 35.69 |
| COCc1ncc(CN(CCN(C)C)Cc2ccc(C)s2)cn1 | 1.94 |
| CC(c1cccnc1)N(C)S(C)(=O)=O (stereo not given) | -49.62 |
| O=C1CCC(=O)N1CCn1nnc(-c2ccc(Br)cc2)n1 | -91.28 |
| Cc1nc(N2CCCC2)ccc1NCc1ccccn1 | -6.068 |
| Cc1nccn1CCCn1c(=O)cnc2ccccc21 | -30.97 |
| CC(C)N1C(=O)C2(CCN(C)CC2)c2cc(F)ccc21.Cl | -16.08 |
| CCS(=O)(=O)N1CCCn2c(nc(CN3CCCC3)cc2=O)C1 | -41.77 |
| O=C(O)c1cn2cc(C(F)(F)F)ccc2n1 | -36.42 |
| Cc1ccc(C(=O)Nc2nnc(C3CC3)s2)c(-n2cnnn2)c1C | -130.7 |
| Cc1ccc(C(=O)N(C)Cc2csc(C)n2)c(=O)[nH]1 | -148.4 |

| SMILES | Percent Effect [%] |
| --- | --- |
| COC(=O)CNCC1(O)CCCN(Cc2cccc(F)c2F)C1=O (stereo not given) | -57.14 |
| COc1ccc(C(C)NCc2cccs2)cc1Cn1cccn1 (stereo not given) | 28.81 |
| c1ccc(CN2CCC(NCCSc3cnn[nH]3)CC2)cc1 | -21.85 |
| Cc1cnc2c(S(=O)(=O)NCC3CC3)cccc2c1 | -114.6 |
| COc1ccc(Br)c(NC(=O)NCc2cnn(C)c2)c1 | -45 |
| Cc1sc2nc(CCN)nc(N3CCC(N4CCCC4)CC3)c2c1C | 84.16 |
| Cc1nc(CN2CCc3cnc(C(C)C)nc3C2)oc1C | -83.71 |
| O=C(NCCN1CCC(c2cccs2)CC1)c1ccc(F)cc1Cl | -24.2 |
| C=C(C)CN1CCN(CCC(=O)Nc2ccccc2C(N)=O)CC1 | 11.76 |
| CNc1nc2ncc(Cl)cc2cc1C#N | -168.4 |
| COCc1cc(N2CCOC(c3ccc(Cl)cc3)C2)ncn1 (stereo not given) | 9.167 |
| Cc1sc2nc(C(F)(F)F)nc(N3CCCN(C)CC3)c2c1C | 75.15 |
| CC(C)[C@H](NC(=O)NC1CCS(=O)(=O)C1)C(=O)NCc1ccc(Cl)cc1 (stereo not given in full) | -111.5 |
| CCc1ccccc1OCCN1CC[C@@]2(O)CCNC[C@H]2C1 | -93.81 |
| CN1CCN(C(=O)c2cc3sccc3n2Cc2ccccc2F)CC1 | 29.89 |
| COc1ccc(C(=O)N2CCC(Nc3cccnn3)CC2)cn1 | -79.23 |
| CN(Cc1ccco1)C[C@H]1OC[C@@H]2CCN(Cc3ccsc3)C[C@@H]21.O=C(O)C(F)(F)F.O=C(O)C(F)(F)F | 65.82 |
| CN1CCN(c2ccccc2CNC(=O)Cc2ccccc2F)CC1 | 75.84 |
| Cc1nn(C)c(N2CCOCC2)c1CNC(C)c1ccccn1 (stereo not given) | -39.11 |
| O=C(NCCc1ccccn1)[C@@H]1CC[C@@H]2[C@@H](CCN2Cc2ccoc2)O1.O=C(O)C(F)(F)F.O=C(O)C(F)(F)F | -61.1 |
| Cc1nc(CN2CCCC2Cn2ccnc2C(C)C)nc2ccccc12 (stereo not given) | 77.09 |
| Cc1ccc(N2CCC(N3C[C@@H](CN(C)C)[C@@H](CO)C3)CC2)cc1 | 0.06165 |

| SMILES | Percent Effect [%] |
| --- | --- |
| O=C(c1c[nH]nn1)N1CCCC1C1CCCCC1 (stereo not given) | 48.49 |
| COC(=O)c1cc(OC)c(OC)cc1NCc1c(C)noc1C | -119.4 |
| COc1cccc(CNc2nc(N3CCOCC3)ns2)c1OC | -58.35 |
| O=C(C1CC(=O)N(c2n[nH]c3cc(Br)ccc23)C1)N1CCSCC1 (stereo not given) | -122.2 |
| CC(C)[C@@H]1CN(C2CCN(Cc3ccccc3)CC2)C[C@H]1NS(C)(=O)=O | 2.556 |
| O=S(=O)(NCCCN1CCCC1)c1cc(F)cc(F)c1 | 66.12 |
| CC(C)[C@]1(O)CN(C(=O)C2(Cn3cccn3)CC2)C[C@H]1C | -13.49 |
| CN1CCC2(C=C(C(=O)N(C)C)c3ccccc32)CC1 | 59.58 |
| CNS(=O)(=O)c1cccc(C(C)NCc2cccc(OC)c2)c1 (stereo not given) | -0.2291 |
| Fc1ccc(OCCCN2CCCC(Cn3cncn3)C2)cc1 (stereo not given) | -24.19 |
| O=C(NC[C@H]1OC[C@@H]2CCN(Cc3ccco3)C[C@@H]21)c1ccsc1.O=C(O)C(F)(F)F | -100.7 |
| Cc1nc(C(=O)N(C)CC2CC2)nn1-c1ccccc1C(C)C | -82.1 |
| CCC(c1ccc(F)cc1)S(=O)(=O)CCO (stereo not given) | -152 |
| CC(C)c1cc(-c2cnn(C)c2C2CC2)c(C#N)c(N)n1 | -61.18 |
| CCc1cc(N2CCC(NCCc3ccccc3F)CC2)nc(C)n1 | -10.81 |
| Cc1ccn(CCC(=O)NCc2ccc(C)o2)n1 | -117.2 |
| c1cnn(CC2CN(Cc3nnc(C4CC4)o3)CCO2)c1 (stereo not given) | -40.41 |
| COCCn1ccnc1CN1CCc2[nH]cnc2C1c1cccc(O)c1 (stereo not given) | -80.26 |
| COCCN1CCCCC12CC(=O)N(c1ccccc1OC)C2.O=C(O)C(F)(F)F (stereo not given) | -87.11 |
| COC[C@@]12CCO[C@@H]1CCN(C(=O)CCc1ccccc1Cl)C2 | -39.1 |
| CCc1ccc2nc(C)cc(C(=O)N[C@@H]3CCCNC3)c2c1 | 64.11 |
| OCC1CCCCN1CCn1ccnc1-c1nc2ccccc2[nH]1 (stereo not given) | 10.13 |

| SMILES | Percent Effect [%] |
| --- | --- |
| CCOc1ccc2nc(CN3CCC(CNC(C)=O)C3)ccc2c1 (stereo not given) | 36.59 |
| COCCN(Cc1cccnc1)S(=O)(=O)c1ccc(F)cc1C | -88.98 |
| CC(O)(CN1CCC(O)CC1)c1cccc(C(F)(F)F)c1 (stereo not given) | 56.04 |
| Cc1nc[nH]c1-c1nccn1CCN1CCCC1=O | -100.3 |
| Cn1ccnc1CN1CCC(F)(F)C2(CCN(c3cnccn3)C2)C1.O=C(O)C(F)(F)F (stereo not given) | -1.841 |
| NC(=O)N1Cc2nccn2CC(Cn2ncccc2=O)C1 (stereo not given) | -152.6 |
| COCCNC(=O)[C@@H]1CN(Cc2sccc2C)C[C@H]2OCC[C@H]21.O=C(O)C(F)(F)F | -28.67 |
| CSCC(=O)N1CCc2nc(C)nc(NCc3ccccc3)c2CC1 | -13.73 |
| COc1cccc(CN2CCC3(CCN(c4ncc(F)cn4)CC3)C2)c1.O=C(O)C(F)(F)F | -47.02 |
| Cc1cnn(CC2CCCN2Cc2nnc(C)o2)c1 (stereo not given) | -118.7 |
| COc1ccc(C2OC(COc3ccc(C)cc3)=NN2C(C)=O)cc1 (stereo not given) | -155.6 |
| CN(Cc1ccccc1)c1ncccc1CNC1CCCC1 | 65.38 |
| CCCc1cc(=O)[nH]c(SCc2ccccn2)n1 | -130.6 |
| CN1CCCC(CNS(=O)(=O)N2CCc3ccccc3C2)C1 (stereo not given) | 77.6 |
| CN(C)c1nc(N)nc(CN2CCCC(c3ccccc3)CC2)n1 (stereo not given) | 53.37 |
| Cc1ccsc1CNCCCOc1ccccn1 | 53.78 |
| N#Cc1cc(Cl)ccc1N1CCN(C(=O)C2CCC2)CC1 | -79.7 |
| O=C(CCc1cc2n(n1)CCCN(CCc1ccccc1)C2)NC1CC1 | -74.1 |
| CCn1cc(CN2CCCC(COc3ccccc3F)C2)cn1 (stereo not given) | 72.55 |
| O[C@H]1CC[C@@H](Cc2cc(-c3ccc(F)cc3)on2)O[C@@H]1CNCC1CC1 | 62.55 |
| N#Cc1ccc(F)c(CNC(=O)NC(CO)c2ccccc2)c1 (stereo not given) | -103.2 |
| Cc1cc(C(C)NCCN2CCC(N(C)C)CC2)c(C)s1 (stereo not given) | 81.06 |
